Results as given in PubChem BioAssay (Tox21).
Where “and” joins values, the source holds several entries; their conditions need not be identical. Equal values may be shown once. Records with an inconclusive call do not appear. A call without a number means that no potency is given here. Some compounds were tested as several samples or in several runs, with calls that do not always agree. Calls of active or inactive are those of the source. Unless noted, calls follow the shape of the dose curve; as a rule, active = well fitted curve in the direction sought with a large enough effect in the repeat runs; inconclusive = weak or mixed curves; inactive = no such curve, though single readings can be large; an effect the other way counts as inactive or inconclusive.

Columns and labels:
[1] = molecular target: Retinoic acid receptor RXR-alpha (Homo sapiens) (UniProt P19793); assay: qHTS assay to identify small molecule agonists of the RXR signaling pathway (AID 1159527; calls by dose curve; also: nearly all actives have a fitted effect of over 35% in size; also: potency is read from the fitted curve at half-maximal effect)
Method in brief: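 Agonist-mode beta-lactamase reporter assay: HEK 293T RXR-alpha-UAS-bla cells treated 16 hr at 37 C with compounds, 9-cis retinoic acid as positive control. LiveBLAzer FRET substrate, 405 nm excitation, 460/530 nm emission.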

[2] = qHTS assay to identify small molecule agonists of the RXR signaling pathway - cell viability counter screen (AID 1159529); also: series mostly up to about 77 µM; nearly all actives have a fitted effect of over 50% in size
Method in brief: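 CellTiter-Glo luminescence gave viability in the wells also read for beta-lactamase. Cells (RXR-alpha-UAS-bla HEK 293T, 2% charcoal-stripped FBS medium) had 5 hr plating, then 16 hr compound exposure at 37 C; tetraoctyl ammonium bromide served as positive control.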

[3] = qHTS assay to identify small molecule antagonists of the retinoid acid receptor (RAR) signaling pathway - cell viability counter screen (AID 1159551); also: nearly all actives have a fitted effect of over 35% in size
Method in brief: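 Cytotoxicity counter screen: ATP content quantified by CellTiter-Glo luminescence in C3RL4 cells treated 6 hr at 37 C with compound and retinol (1 uM final). Cells plated at 1,000/well and cultured overnight before dosing.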

[4] = qHTS assay to identify small molecule antagonists of the estrogen related receptor (ERR) signaling pathway from Tox21 library - cell viability counter screen (AID 1224834); also: nearly all actives have a fitted effect of over 30% in size
Method in brief: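 CellTiter-Fluor fluorescence, read after 30 min at 37 C, measures viability of ERR cells. Cells plated at 2,000/well and incubated 6 h before pin-tool compound addition, then exposed 17.5 hours at 37 C.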

[5] = molecular target: Luciferin 4-monooxygenase (Photinus pyralis) (UniProt P08659); assay: qHTS assay to identify small molecule inhibitors of firefly luciferase (AID 1224835); also: series mostly up to about 120 µM; nearly all actives have a fitted effect of over 25% in size
Method in brief: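 Quantitative HTS format; KM concentrations of both substrates. Purified P. pyralis FLuc activity quantified from luminescence images.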

[6] = qHTS assay to identify small molecule agonists of the constitutive androstane receptor (CAR) signaling pathway - cell viability counter screen (AID 1224836); also: series mostly up to about 92 µM; nearly all actives have a fitted effect of over 45% in size
Method in brief: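 Cell viability multiplexed with the CAR agonist screen: CellTiter-Fluor fluorescence after 23 hr at 37 C. HepG2-CYP2B6-hCAR cells got compounds at 15 concentrations with PK11195 at 0.75 uM final.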

[7] = qHTS assay to identify small molecule antagonists of the constitutive androstane receptor (CAR) signaling pathway - cell viability counter screen (AID 1224837); also: series mostly up to about 92 µM; nearly all actives have a fitted effect of over 45% in size
Method in brief: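 Cytotoxicity counter-screen: CellTiter-Fluor fluorescence after 23 h compound exposure (15-point qHTS) in double-stable HepG2-CYP2B6-hCAR cells, with 50 nM CITCO added.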

[8] = molecular target: Nuclear receptor subfamily 1 group I member 3 (Homo sapiens) (UniProt Q14994); assay: qHTS assay to identify small molecule agonists of the constitutive androstane receptor (CAR) signaling pathway (AID 1224839); also: nearly all actives have a fitted effect of over 15% in size; also: potency is read from the fitted curve at half-maximal effect;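 as to activation: HepG2 cells stably carrying human CAR and a CYP2B6 luciferase reporter; series mostly up to about 92 µM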
Method in brief: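 Luminescent ONE-Glo read-out after 24 hr, 37 C exposure of double-stable HepG2-CYP2B6-hCAR reporter cells to a 15-point compound series, in the presence of 0.75 uM PK11195 (final).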

[9] = qHTS assay to identify small molecule antagonists of the estrogen related receptor signaling pathway with the pleiotropic PPARgamma coactivator (PGC) from Tox21 10K library - cell viability counter screen (AID 1224840; active = well fitted cell-killing curve with a large enough effect in the repeat runs, not every such curve was filed as active; also: nearly all actives have a fitted effect of over 40% in size)
Method in brief: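 Counter-screen for cytotoxicity: after 17.5 h compound exposure at 37 C, CellTiter-Fluor reagent added to PGC/ERR cells for 30 min and fluorescence read. Cells were seeded at 2,000 per well 6 h before dosing.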

[10] = molecular target: Thyrotropin receptor (Homo sapiens) (UniProt P16473); assay: qHTS assay to identify small molecule agonists of the thyroid stimulating hormone receptor (TSHR) signaling pathway (AID 1224843; calls by dose curve; also: nearly all actives have a fitted effect of over 45% in size)
Method in brief: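 Compounds are titrated over 15 concentrations, in triplicate, onto TSHR-HEK293 cells seeded at 800/well. Plates sit 30 min at room temperature before cAMP-d2 and anti-cAMP cryptate are added; signal is read after a further hour.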

[11] = qHTS assay to identify small molecule agonists of the hypoxia (HIF-1) signaling pathway - cell viability counter screen (AID 1224844; calls by dose curve; also: nearly all actives have a fitted effect of over 50% in size)
Method in brief: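 Cytotoxicity measured by CellTiter-Glo ATP luminescence in the wells also read for beta-lactamase signal. Cells were HRE-bla ME-180 (2,000/well, 0.5% dialyzed FBS), exposed to compounds for 17 h at 37C.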

[12] = qHTS assay to identify small molecule agonists of H2AX (AID 1224845; active = well fitted activation curve with a large enough effect in the signal ratio in the repeat runs, not every such curve was filed as active; the % refers to the signal ratio)
Method in brief: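 Wild-type CHO-K1 cells plated overnight, then exposed 3 hr at 37C to compounds at 15 concentrations (0.76% DMSO). Lysed, then HTRF anti-pH2AX(S139)-cryptate/anti-H2AX-d2 detection after 24 hr at room temperature; emissions 665 and 620 nm.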

[13] = qHTS assay to identify small molecule agonists of the hypoxia (HIF-1) signaling pathway (AID 1224846; active = well fitted activation curve with a large enough effect in the signal ratio in the repeat runs, not every such curve was filed as active; the % refers to the signal ratio)
Method in brief: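 Compounds added to ME-180 cells carrying hypoxia-response-element beta-lactamase reporter (0.5% dialyzed FBS, 5 h preplating), 17 h at 37C; agonist activity detected by CCF4-AM B/G FRET read-out.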

[14] = molecular target: Nuclear receptor subfamily 1 group I member 3 (Homo sapiens) (UniProt Q14994); assay: qHTS assay to identify small molecule antagonists of the constitutive androstane receptor (CAR) signaling pathway (AID 1224838);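 also: HepG2 cells stably expressing hCAR with CYP2B6 luciferase reporter stimulated by CITCO; nearly all actives have a fitted effect of over 40% in size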
Method in brief: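 Antagonism measured as luciferase signal (ONE-Glo, 30 min, room temperature) in CAR-stimulated cells: HepG2-CYP2B6-hCAR double-stable line exposed 24 hr at 37 C to compound in a 15-point series plus 50 nM CITCO.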

[15] = qHTS assay to identify small molecule antagonists of the estrogen related receptor signaling pathway with the pleiotropic PPARgamma coactivator (PGC) from Tox21 10K library (AID 1224841; call rule not given here; also: actives are mostly falling curves and most rising ones were filed inactive; nearly all actives have a fitted effect of over 50% in size; also: potency is read from the fitted curve at half-maximal effect)
Method in brief: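 Luminescence (One-Glo, 30 min at room temperature) after 18 h compound treatment at 37 C of PGC/ERR reporter cells plated at 2,000 cells/well and settled 6 h beforehand.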

[16] = qHTS assay to identify small molecule agonists of the estrogen related receptor signaling pathway with the pleiotropic PPARgamma coactivator (PGC) from Tox21 10K library (AID 1224842); also: nearly all actives have a fitted effect of over 15% in size
Method in brief: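 PGC/ERR reporter cells (NTP line) were seeded 2,000 per well, rested 6 h at 37 C/5% CO2, then pin-dosed with compounds in DMSO for 18 h at 37 C; luciferase read by One-Glo luminescence after 30 min at room temperature.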

[17] = qHTS assay to identify small molecule agonists of the retinoic acid receptor (RAR) signaling pathway (AID 1159553)
Method in brief: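 Luminescence was measured 30 min after luciferase reagent addition at room temperature. Before that, C3RL4 reporter cells (1,000 per well, plated overnight) were treated with compound for 6 hr at 37 C and 5% CO2.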

[18] = qHTS assay to identify small molecule antagonists of the retinoic acid receptor (RAR) signaling pathway (AID 1159552; also: nearly all actives have a fitted effect of over 50% in size; also: potency is read from the fitted curve at half-maximal effect)
Method in brief: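 Luminescent RARE reporter read-out in C3RL4 cells: 6 hr co-treatment at 37 C of test compounds with retinol at 1 uM final. Cells plated overnight beforehand; luciferase reagent incubated 30 min at room temperature before reading.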

[19] = qHTS assay to identify small molecule antagonists of the estrogen related receptor (ERR) signaling pathway - cell viability counter screen (AID 1224818);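 also: series mostly up to about 46 µM; viability measured after 17.5 h of compound exposure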
Method in brief: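 Cytotoxicity counter screen: fluorescence from CellTiter-Fluor, added after 17.5 h compound exposure at 37 C and read 30 min later. ERR cell line seeded at 2,000 cells/well, preincubated 6 h before dosing.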

[20] = qHTS assay to identify small molecule antagonists of the estrogen related receptor signaling pathway with the pleiotropic PPARgamma coactivator (PGC) cell viability counter screen (AID 1224822; also: series mostly up to about 46 µM)
Method in brief: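 Viability counter-screen read by fluorescence intensity after 30 min with CellTiter-Fluor at 37 C; PGC/ERR reporter cells were exposed to compounds for 17.5 h at 37 C following a 6 h preincubation.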

Sequence of Retinoic acid receptor RXR-alpha (Homo sapiens) (P19793 whole entry, looked up): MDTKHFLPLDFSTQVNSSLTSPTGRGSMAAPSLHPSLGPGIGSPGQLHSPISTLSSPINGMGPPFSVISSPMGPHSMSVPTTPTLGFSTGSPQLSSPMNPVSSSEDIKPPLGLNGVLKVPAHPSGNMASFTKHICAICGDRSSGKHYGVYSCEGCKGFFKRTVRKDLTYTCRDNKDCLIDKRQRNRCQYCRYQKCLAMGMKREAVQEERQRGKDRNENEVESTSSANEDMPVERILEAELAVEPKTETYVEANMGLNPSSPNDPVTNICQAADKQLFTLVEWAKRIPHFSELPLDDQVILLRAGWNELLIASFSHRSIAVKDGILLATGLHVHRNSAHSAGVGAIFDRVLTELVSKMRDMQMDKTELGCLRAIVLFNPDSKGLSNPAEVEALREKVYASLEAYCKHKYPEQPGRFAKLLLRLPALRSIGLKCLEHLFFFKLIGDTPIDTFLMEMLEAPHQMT
Sequence of Thyrotropin receptor (Homo sapiens) (P16473 whole entry, looked up): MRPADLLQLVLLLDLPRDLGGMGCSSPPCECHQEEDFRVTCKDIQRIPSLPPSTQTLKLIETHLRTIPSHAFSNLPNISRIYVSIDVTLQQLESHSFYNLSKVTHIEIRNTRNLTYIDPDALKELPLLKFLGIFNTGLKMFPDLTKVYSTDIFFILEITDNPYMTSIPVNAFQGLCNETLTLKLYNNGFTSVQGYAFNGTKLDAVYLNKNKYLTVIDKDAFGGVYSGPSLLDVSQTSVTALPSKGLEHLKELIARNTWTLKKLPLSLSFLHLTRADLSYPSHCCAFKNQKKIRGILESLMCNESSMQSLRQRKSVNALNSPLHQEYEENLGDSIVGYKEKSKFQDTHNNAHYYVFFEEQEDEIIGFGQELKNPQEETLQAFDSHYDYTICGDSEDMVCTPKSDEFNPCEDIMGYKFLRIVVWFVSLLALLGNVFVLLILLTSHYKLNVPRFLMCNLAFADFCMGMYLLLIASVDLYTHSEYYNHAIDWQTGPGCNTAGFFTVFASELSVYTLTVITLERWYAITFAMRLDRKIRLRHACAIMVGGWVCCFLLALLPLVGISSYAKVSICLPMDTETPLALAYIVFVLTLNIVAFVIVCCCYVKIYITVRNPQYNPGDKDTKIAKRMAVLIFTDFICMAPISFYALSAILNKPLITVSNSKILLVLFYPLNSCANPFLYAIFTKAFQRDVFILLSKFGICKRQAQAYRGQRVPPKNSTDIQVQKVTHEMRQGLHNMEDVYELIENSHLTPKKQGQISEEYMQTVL
Sequence of Luciferin 4-monooxygenase (Photinus pyralis) (P08659 whole entry, looked up): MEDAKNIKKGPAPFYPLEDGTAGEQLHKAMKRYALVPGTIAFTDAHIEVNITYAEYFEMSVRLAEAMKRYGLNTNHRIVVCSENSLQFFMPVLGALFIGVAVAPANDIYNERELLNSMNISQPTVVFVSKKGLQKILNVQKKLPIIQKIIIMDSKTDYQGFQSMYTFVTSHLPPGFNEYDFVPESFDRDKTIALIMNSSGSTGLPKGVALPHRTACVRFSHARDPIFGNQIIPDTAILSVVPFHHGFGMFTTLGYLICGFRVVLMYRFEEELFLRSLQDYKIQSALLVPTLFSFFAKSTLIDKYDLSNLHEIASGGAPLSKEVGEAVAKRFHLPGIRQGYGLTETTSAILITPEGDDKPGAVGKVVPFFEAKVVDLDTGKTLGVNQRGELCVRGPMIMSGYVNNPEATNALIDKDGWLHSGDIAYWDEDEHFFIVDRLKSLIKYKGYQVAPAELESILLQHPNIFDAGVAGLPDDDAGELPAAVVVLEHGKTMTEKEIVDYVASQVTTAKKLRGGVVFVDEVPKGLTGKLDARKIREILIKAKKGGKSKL
Sequence of Nuclear receptor subfamily 1 group I member 3 (Homo sapiens) (Q14994 whole entry, looked up): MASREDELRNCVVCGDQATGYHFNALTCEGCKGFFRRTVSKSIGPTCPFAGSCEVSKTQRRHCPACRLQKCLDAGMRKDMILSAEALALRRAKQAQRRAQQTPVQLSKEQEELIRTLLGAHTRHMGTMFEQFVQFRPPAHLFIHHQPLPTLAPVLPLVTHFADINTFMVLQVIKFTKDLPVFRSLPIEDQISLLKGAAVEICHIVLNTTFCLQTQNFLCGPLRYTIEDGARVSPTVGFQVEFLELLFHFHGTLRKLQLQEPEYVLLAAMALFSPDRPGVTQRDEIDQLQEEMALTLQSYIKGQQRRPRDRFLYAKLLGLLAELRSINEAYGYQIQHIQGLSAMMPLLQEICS

Compound	Potency [1]	Potency [2]	outcome [3]	Potency [4]	Potency [5]	Potency [6]	Potency [7]	Potency [8]	Potency [9]	Potency [10]	Potency [11]	Potency [12]	outcome [13]	Potency [14]	Potency [15]	outcome [16]	Potency [17]	Potency [18]	outcome [19]	outcome [20]
CCCCCC(N)=O	inactive	inactive	inactive	inactive	inactive	inactive	inactive	inactive	inactive	inactive	inactive	inactive	inactive							
CN(C)CCOCCN(C)C	inactive	inactive	inactive	inactive	inactive	inactive	inactive	inactive		inactive	inactive	inactive	inactive	inactive	inactive	inactive				
O=c1[nH]nnc2ccccc12	inactive	inactive	inactive	inactive	inactive	inactive	inactive	inactive		inactive	inactive	inactive	inactive		inactive	inactive				
Cc1cccnc1	inactive	inactive	inactive	inactive	inactive	inactive	inactive	inactive	inactive	inactive	inactive	inactive	inactive		inactive	inactive				
CC(=O)OCC(=O)[C@@]12N=C(C)O[C@@H]1C[C@H]1[C@@H]3CCC4=CC(=O)C=C[C@]4(C)[C@H]3[C@@H](O)C[C@@]12C	inactive	inactive	inactive	inactive	inactive	inactive	inactive	inactive		inactive	inactive	inactive	inactive				inactive			
CCCCCCCC(=O)OC	inactive	inactive	inactive	inactive	inactive	inactive	inactive	inactive	inactive	inactive	inactive	inactive	inactive	inactive						
O=C(O)[C@H](O)[C@@H](O)[C@H](O)[C@H](O)CO	inactive	inactive	inactive	inactive	inactive	inactive	inactive		inactive		inactive	inactive	inactive					inactive		
O=c1[nH]c(=O)n([C@H]2C[C@H](O)[C@@H](CO)O2)cc1Br	inactive	inactive	inactive	inactive	inactive	inactive	inactive	7.81 µM (active) and 10.6 µM (active)	inactive	inactive	inactive	inactive							inactive	inactive
C/C=C1/CC2C=CC1C2 (stereo not given)	inactive	inactive	inactive	inactive	inactive	inactive	inactive	inactive			inactive	inactive	inactive					inactive		
CC1=C(C)S(=O)(=O)CCS1(=O)=O	inactive	inactive	inactive	inactive	inactive	inactive	inactive	3.01 µM (active)	inactive		inactive	inactive	inactive		inactive	inactive				
CCC(O)OCCCOC (stereo not given)	inactive	inactive	inactive	inactive	inactive	inactive	inactive	inactive	inactive	inactive	inactive	inactive	inactive		inactive	inactive				
CC1=CCC2CC1C2(C)C (stereo not given)	inactive	inactive	inactive	inactive	inactive	inactive	inactive		inactive	inactive	inactive	inactive	inactive					inactive		
COc1ccc(Nc2ccccc2)c(C)c1	inactive	inactive	inactive	inactive	inactive	inactive	inactive		inactive	inactive	inactive	inactive	inactive		inactive	inactive				
O=C(O)c1ccc(C(=O)O)cc1	inactive	inactive	inactive	inactive	inactive	inactive	inactive	inactive	inactive	inactive	inactive	inactive	inactive	inactive						
CC(=O)c1ccccc1	inactive	inactive	inactive	inactive	inactive	inactive	inactive	inactive		inactive	inactive	inactive	inactive	inactive						
CN(C)CCCN	inactive	inactive	inactive	inactive	inactive	inactive	inactive	inactive	inactive	inactive	inactive	inactive	inactive	inactive	inactive	inactive				
CCCCN(CCCC)CCCC	inactive	inactive	inactive	inactive	inactive	inactive	inactive	inactive		inactive	inactive	inactive	inactive	inactive						
Cc1occc(=O)c1O	inactive and 12.9 µM (active)	inactive	inactive	inactive	inactive	inactive	inactive	inactive		inactive	inactive	inactive	inactive							
O=P(OC(CCl)CCl)(OC(CCl)CCl)OC(CCl)CCl	inactive	inactive	inactive		inactive	inactive	inactive		inactive				inactive		54.2 µM (active) and 54.5 µM (active)	inactive		inactive and 27.3 µM (active)		
Cc1ccc(S(N)(=O)=O)cc1	inactive	inactive	inactive	inactive	inactive	inactive	inactive		inactive	inactive	inactive	inactive	inactive					inactive		
